Reference: the supplement of paper PMC6555819

Columns and labels:
Experiment in all cases: PBM binding z-score (relative to random genomic background probes); higher = stronger binding; sequences stand for … in GC…GCGATTGACAGCGTAGAATGAAGG
[1] = system: PPARg:RXRa DBDmut IVT, anti-RXR (DBD mutation: RXRa K156A/R161A, NR concentration 270 nM, RXRa partner concentration 90 nM)
Method in brief: (§1)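 Scanned fluorescence from custom Agilent 4×180K protein-binding microarrays was regression-normalized. Binding z-scores use random background probes as reference. Ligand-free nuclear receptor dimers were incubated on the arrays for 1 h and detected with antibodies against each partner (one per run).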

[2] = system: PPARg:RXRa IVT, anti-PPARg (NR concentration 270 nM, RXRa partner concentration 90 nM)
Method in brief: as §1

[3] = system: PPARg DBDmut:RXRa IVT, anti-PPARg (DBD mutation: PPARg1 K132A/R137A, NR concentration 270 nM, RXRa partner concentration 90 nM)
Method in brief: as §1

[4] = system: PPARg DBDmut IVT, anti-PPARg (DBD mutation: PPARg1 K132A/R137A, NR concentration 270 nM)
Method in brief: as §1

[5] = system: PPARg homodimer (NR concentration 180 nM)
Method in brief: as §1

[6] = system: PXR:RXRa (NR concentration 270 nM, RXRa partner concentration 90 nM)
Method in brief: as §1

[7] = system: PXR homodimer (NR concentration 270 nM)
Method in brief: as §1

[8] = system: RARa:RXR (NR concentration 270 nM, RXRa partner concentration 90 nM)
Method in brief: as §1

[9] = system: RARa homodimer (NR concentration 270 nM)
Method in brief: as §1

[10] = system: RARb:RXRa (NR concentration 270 nM, RXRa partner concentration 90 nM)
Method in brief: as §1

[11] = system: RARb homodimer (NR concentration 270 nM)
Method in brief: as §1

[12] = system: RARg:RXRa (NR concentration 270 nM, RXRa partner concentration 90 nM)
Method in brief: as §1

[13] = system: RARg homodimer (NR concentration 270 nM)
Method in brief: as §1

[14] = system: RXRa DBDmut IVT, anti-RXR (DBD mutation: RXRa K156A/R161A, NR concentration 90 nM)
Method in brief: as §1

[15] = system: RXRa homodimer (NR concentration 180 nM)
Method in brief: as §1

[16] = system: THRa:RXRa (NR concentration 90 nM, RXRa partner concentration 90 nM)
Method in brief: as §1

[17] = system: THRa homodimer (NR concentration 90 nM)
Method in brief: as §1

[18] = system: VDR:RXRa (NR concentration 270 nM, RXRa partner concentration 90 nM)
Method in brief: as §1

[19] = system: VDR homodimer (NR concentration 270 nM)
Method in brief: as §1

Sequence	PBM binding z-score [1]	PBM binding z-score [2]	PBM binding z-score [3]	PBM binding z-score [4]	PBM binding z-score [5]	PBM binding z-score [6]	PBM binding z-score [7]	PBM binding z-score [8]	PBM binding z-score [9]	PBM binding z-score [10]	PBM binding z-score [11]	PBM binding z-score [12]	PBM binding z-score [13]	PBM binding z-score [14]	PBM binding z-score [15]	PBM binding z-score [16]	PBM binding z-score [17]	PBM binding z-score [18]	PBM binding z-score [19]
CCTACTGGGGCATAAGGTTACCATAAGCCAGCCC	4.53	5.02	0.0293	-0.184	1.28	0.306	0.0136	1.42	0.103	1.74	1.86	1.78	1.29	-0.346	1.17	2.05	0.894	0.27	-0.339
TCTCGTAGATCAACAGGAGGTTAAGAAAGATCGA	1.41	0.00538	0.397	-0.0394	0.0333	0.901	-0.13	1.21	0.12	0.48	0.63	0.917	0.145	0.538	1.01	0.902	-0.325	0.875	-0.382
ATCTCTACGTAAAGTTCAGTGAAAGATCGATAGA	-0.332	0.634	1.64	1.55	1.75	1.93	1.97	1.39	1.12	3.02	2.6	2.27	2.86	1.51	1.2	0.674	-0.289	1.67	2.27
CAGCCTAGGTCATGGCCAGTATAGGAGGAACGTT	2.64	2.68	-0.045	-0.826	1.72	1.53	-0.702	2.45	0.132	3.99	3.01	4.38	4.94	1.17	3.32	2.93	0.965	1.84	0.197
TAACCAAGGTGAAGGTCGTTGATCCCTCTGTAGA	1.46	2.78	-0.196	-0.741	0.785	1.48	0.489	1.92	-0.478	2.12	1.83	1.4	1.38	0.174	1.87	2.32	0.878	1.31	0.809
TCATATAGGTAAACAGGTGAAAATCCGTAAGTTA	4.38	4.3	1.27	0.925	1.28	1.18	0.297	1.4	1.83	0.846	0.649	0.838	0.551	1.57	1.52	0.866	0.391	1.39	0.265
TCTTTTAGATCAGCAGGTTAAGAAAGCTGGCCAA	1.92	0.4	0.922	0.837	0.344	0.321	0.072	0.753	0.437	0.563	0.0082	0.209	0.197	1.02	0.581	0.357	-0.515	0.691	0.00166
